Results on 93 molecules are retold here after PubChem BioAssay AID504332 (National Center for Advancing Translational Sciences (NCATS), 2011).

The structures appear in SMILES notation. Several values for one entry are separate records, joined by “and”; a condition that tells them apart may be missing. Equal entries are not always repeated. The whole screen tested about 350,000 compounds, of which about 31,000 (8.9%) were called active. Not shown: some 15% with an inconclusive outcome. The call rests on the fitted dose curve; in most records, active means well fitted inhibition curve with a large enough effect; inconclusive means small, poorly fitted or top-dose-only effect; inactive means no such curve, though single readings can be large or run the other way. Shown is part of a subset that was picked to be rich in actives. Where a call stands in place of a potency, no number is given. Some structures have more than one record in an assay (separate samples or runs), and their calls can disagree.
Potency means the concentration at half of the fitted maximal effect.

The target in the test is Histone-lysine N-methyltransferase EHMT2 (Homo sapiens) (UniProt Q96KQ7). Description: qHTS Assay for Inhibitors of Histone Lysine Methyltransferase G9a. Further: nearly all actives have a fitted effect of over 75% in size. Particulars: G9a H3K9 monomethylation, AlphaScreen, 2 h; series mostly up to 59 µM. The essentials: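 Compounds were preincubated with 20 nM G9a for 15 min, after which biotinylated H3K9 peptide (500 nM) and SAM (20 uM) started a 2 h room-temperature reaction. Monomethylated product was quantified by antibody-based AlphaScreen chemiluminescence.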
Histone-lysine N-methyltransferase EHMT2 (Homo sapiens), sequence (Q96KQ7 913-1193 limits assumed): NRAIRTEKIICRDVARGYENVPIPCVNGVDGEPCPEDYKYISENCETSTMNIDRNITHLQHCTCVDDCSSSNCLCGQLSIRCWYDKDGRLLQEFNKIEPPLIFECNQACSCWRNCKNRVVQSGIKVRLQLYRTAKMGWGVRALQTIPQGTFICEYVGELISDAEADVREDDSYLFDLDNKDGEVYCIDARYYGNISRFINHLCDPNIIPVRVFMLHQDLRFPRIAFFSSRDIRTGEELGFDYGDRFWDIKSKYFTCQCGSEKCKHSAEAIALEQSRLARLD
As to `CC(C)N(C(=O)CN1CCN(S(=O)(=O)c2ccc(Br)s2)CC1)C(C)C`, the activity, negative = inhibition was 17.1% [at 2.33 µM] (inactive).

`COc1cc(C(=O)N(Cc2ccc(C(C)C)cc2)C2CCS(=O)(=O)C2)cc(OC)c1OC` (stereo not drawn): the Potency entry is “inactive”.

Consider `COc1cccc(OC)c1C(=O)N1CCN(Cc2cccnc2)CC1`, for which the Potency was 7.08 µM (active).

For the molecule `CN1CCN(C(=O)CCc2nc(-c3ccc(Cl)cc3)no2)CC1`, the Potency entry is “inactive”.

`Cc1cccc(N2C(=O)CC(SC(N)=Nc3ccccc3)C2=O)c1` (stereo not drawn): the activity, negative = inhibition was -5.18% [at 102 µM] (inactive).

Take `COc1cccc(/C=C2\Sc3ccc(C(=O)NCC4CCCO4)cc3N(C)C2=O)c1` (stereo not drawn): the Potency result was “inactive”.

Turning to `Cc1ccc(S(=O)(=O)N2CCC(C(=O)Nc3cc(C)ccc3C)CC2)cc1`, the Potency entry was “inactive”.

Take `O=C(NCCS(=O)(=O)c1ccc(Br)cc1)c1ccccc1Cl`: the Potency entry was “inactive”.

For the molecule `Cc1cccc2c1-c1sc(C(=O)Nc3ccc(F)cc3F)cc1CO2`, the Potency result is “inactive”.

For `CCCCC/C=C/C1=CC(=O)C[C@H](c2ccc(Cl)cc2)C1`, the activity, negative = inhibition is 8.79% [at 0.501 µM] (inactive).

As for `COc1cccc(CCNC(=O)COc2cccc3c2OC(C)(C)C3)c1`, the Potency entry was “inactive”.

For the molecule `O=C(CNC(=O)c1cccs1)N/N=C/c1cccc(Br)c1`, the Potency entry is “inactive”.

Regarding `Cc1cccc(N2CCN(C(=O)COCc3cc(-c4ccc5c(c4)OCO5)on3)CC2)c1C`, the Potency entry was “inactive”.

For `COc1ccc(OCC(=O)Nc2cccc(C(=O)OCc3cc(=O)n4nc(C)sc4n3)c2)cc1`, the Potency result is “inactive”.

For `CCCOc1ccc(-c2c(C(=O)N/N=C/c3ccco3)nnn2-c2nonc2N)cc1`, the Potency result was “inactive”.

Regarding `COc1ccccc1C(=O)NC(=O)COC(=O)C1CC1`, the Potency entry was “inactive”.

With `COc1ccccc1NC(=O)C1=C(C)NC(=O)NC1c1ccc(C)s1` (stereo not drawn), the activity, negative = inhibition is -35.5% [at 102 µM] (inactive).

For `COc1ccc(C(=O)Nc2cccc(C(=O)OCc3cc(=O)n4c5c(sc4n3)CCCC5)c2)cc1`, the Potency result was “inactive”.

Consider `Cc1ccnc(NS(=O)(=O)c2ccc(NC(=O)c3ccc(S(=O)(=O)N(C)C)cc3)cc2)n1`, for which the Potency result is “inactive”.

On to `O=C(Nc1ccc2c(c1)OCO2)c1cc(-c2cccc(Cl)c2)on1`, for which the Potency entry is “inactive”.

For `CCc1cccc2c(C=C(C#N)C#N)cn(CC(=O)N3CCCCC3)c12`, the Potency was 44.7 µM (active).

Take `Oc1ccccc1-c1nc(/C=C/c2ccc(F)cc2)no1`: the Potency result was “inactive”.

Consider `Cc1csc(NC(=O)c2ccc(-c3ccc(Cl)cc3Cl)o2)n1`, for which the Potency entry is “inactive”.

Turning to `CCN(CC(=O)Nc1c(F)cccc1F)C(=O)c1ccc(Sc2nncn2C)c([N+](=O)[O-])c1`, the Potency entry was “inactive”.

In the case of `O=S(=O)(NCc1ccccc1Br)c1ccccc1Br`, the activity, negative = inhibition is 7.86% [at 2.33 µM] (inactive).

For `O=S(=O)(Oc1ccccc1C(=S)N1CCOCC1)c1ccc(Cl)cc1`, the Potency was 31.6 µM (active).

As to `CC(C)CC(=O)Nc1cc(C(F)(F)F)ccc1N1CCOCC1`, the Potency entry was “inactive”.

Regarding `Cc1ccc(-c2noc(-c3nnn(-c4cccc(C(F)(F)F)c4)c3N)n2)cc1`, the Potency entry is “inactive”.

With `CSc1ccccc1NC(=O)COC(=O)CCCOc1ccc(C)cc1`, the Potency entry was “inactive”.

`CCc1ccc(CNC(=O)c2ccc(CS(=O)c3ccc(Br)cc3)o2)cc1` (stereo not drawn): the Potency entry is “inactive”.

For `CCOc1ccc(C(=O)NCC(=O)N2CCCCCCC2)cc1OCC`, the activity, negative = inhibition was 8% [at 0.501 µM] (inactive).

For the molecule `CCC(=O)Nc1ccc(C)cc1-c1nc2ccccc2n(Cc2ccccc2)c1=O`, the Potency result was “inactive”.

With `CCCNC(=O)c1ccc2c(c1)ncn2-c1ccc(C)cc1C`, the Potency entry was “inactive”.

`CCc1ccc(OCC2c3cc(OC)c(OC)cc3CCN2C(C)=O)cc1` (stereo not drawn): the Potency result is “inactive”.

As for `O=C1CC(c2ccccc2)CC(O)=C1C=NCCN1CCOCC1` (stereo not drawn), the Potency was 12.6 µM (active).

Turning to `Cc1cccc(C(=O)OCC(=O)Nc2sc3c(c2C#N)CCC3)c1`, the Potency result is “inactive”.

On to `O=C(CN1CCSc2ccccc21)N1CCN(c2ccccc2)CC1`, for which the Potency entry was “inactive”.

For the molecule `O=C1c2cccc3cccc(c23)C(=O)N1CCCCCc1n[nH]c(=S)o1`, the Potency is 2.51 µM (active).

Regarding `CCC(=O)Nc1ccc(-c2ccc(N3CCCCC3)nn2)cc1`, the Potency entry is “inactive”.

Turning to `C=CCn1c(SCC(=O)NC(=O)Cc2ccccc2)nc2ccccc2c1=O`, the activity, negative = inhibition was 24.2% [at 12.7 µM] (inactive).

On to `CCCCN(C)C(=O)C1CCN(Cc2ccccn2)CC1`, for which the Potency was 5.62 µM (active).

As for `CC1(C)Cc2c(sc(NC(=O)C(=O)N3CCOCC3)c2C#N)CO1`, the Potency is 35.5 µM (active).

With `Fc1ccc(-c2nc(Nc3cccc(Cl)c3)nc3c2COc2ccccc2-3)cc1`, the Potency entry was “inactive”.

For the molecule `CCOC(=O)C1(Cc2ccccc2C)CCCN(C(=O)CN2C(=O)CSC2=O)C1` (stereo not drawn), the Potency entry was “inactive”.

For `Oc1ccccc1N1CCN(C(=S)NCc2ccccc2)CC1`, the Potency was 31.6 µM (active).

As to `O=C(COc1ccccc1Cl)Nc1ccccc1C(=O)NC1CC1`, the Potency entry was “inactive”.

On to `CCn1c(SCC(=O)N/N=C/C=C/c2ccccc2[N+](=O)[O-])nnc1-c1ccccc1`, for which the Potency is 39.8 µM (active).

With `Cc1ccc(-c2nnc(SCc3ccccc3C)o2)cc1`, the Potency entry is “inactive”.

Regarding `CC(C)Oc1ccc(CNC(=O)C2CCN(c3nc4ccccc4n(C)c3=O)CC2)cc1`, the Potency result is “inactive”.

On to `Cc1ccc(C(=O)O)cc1-c1ccc(/C=C2\SC(=O)N(CC(=O)Nc3ccc4c(c3)OCO4)C2=O)o1`, for which the Potency is 15.8 µM (active).

In the case of `CC1CC(C)CN(C/C=C/c2ccccc2[N+](=O)[O-])C1` (stereo not drawn), the Potency is 50.1 µM (active).

In the case of `NC(=O)N1CCc2ccccc21`, the activity, negative = inhibition is 21.5% [at 102 µM] (inactive).

Regarding `O=C(Nc1ccc2c(c1)OCO2)C1CC(c2c(F)cccc2Cl)=NO1` (stereo not drawn), the Potency is 44.7 µM (active).

For the molecule `Cc1ccc(CCNC(=O)Cn2c(-c3cccs3)cc3cc(F)ccc32)cc1`, the Potency result is “inactive”.

`Cc1cccn2c(=O)nc(SCC(=O)NCc3ccccc3Cl)nc12`: the Potency entry was “inactive”.

For the molecule `CCCCCCn1nnc2sc(-c3ccccc3)cc2c1=O`, the Potency entry was “inactive”.

`Cc1cccc(OCC(=O)NCCCNC(=O)c2ccccn2)c1`: the activity, negative = inhibition was 15.8% [at 102 µM] (inactive).

On to `COc1ccc(Nc2nc(-c3cccnc3)nc3ccccc23)cn1`, for which the Potency was 35.5 µM (active).

As to `Cc1cccc(N2C(=O)C3C(c4ccccc4)OC4(C(=O)c5ccccc5C4=O)C3C2=O)c1` (stereo not drawn), the Potency entry was “inactive”.

For `CC(=O)c1ccc(S(=O)(=O)NCCC(=O)N2CCN(c3ccccn3)CC2)cc1`, the activity, negative = inhibition was -0.0681% [at 12.7 µM] (inactive).

With `O=C(CSc1nnc(-c2ccc(NS(=O)(=O)c3ccccc3)cc2)o1)NCC1CCCO1` (stereo not drawn), the Potency result was “inactive”.

For `Cc1cc(-c2ccc(/C=N/n3cnnc3)o2)c([N+](=O)[O-])cc1C`, the Potency was 50.1 µM (active).

With `COc1cc(OC)c(NC(=O)c2nc(-c3ccncc3)no2)cc1Cl`, the Potency entry is “inactive”.

In the case of `CCN(CC)c1ccc(/C=N/NC(=O)CNC(=O)c2cccs2)cc1`, the Potency is 50.1 µM (active).

`COc1ccc(CCNC(=O)COC(=O)Cc2cccc(F)c2)cc1`: the activity, negative = inhibition was 5.11% [at 0.501 µM] (inactive).

With `Cc1ccc(-n2c(SCC(=O)Nc3cccc(F)c3)nc3c(oc4ccccc43)c2=O)cc1C`, the Potency result was “inactive”.

Turning to `Cc1ccccc1NC(=O)COc1cccc2c1CCNC2=O`, the Potency result was “inactive”.

Consider `CC(=O)N1CCCc2cc(S(=O)(=O)N3CCC(C(=O)NCc4ccc(C)cc4)CC3)ccc21`, for which the Potency entry was “inactive”.

With `Cc1ccc(CN2CC(C(=O)N3CCN(S(=O)(=O)c4ccccc4)CC3)CC2=O)cc1` (stereo not drawn), the Potency result was “inactive”.

Turning to `Cc1ccc(NC(=O)CN2C(=O)CC(C)Sc3ccccc32)c(C)c1` (stereo not drawn), the Potency result was “inactive”.

For the molecule `CCCCSc1nnc(-c2ccc(NC(=O)CC)cc2)n1C`, the Potency was 50.1 µM (active).

Regarding `O=c1c2ccccc2nc2n1C(CSCc1cccc(C(F)(F)F)c1)CS2` (stereo not drawn), the activity, negative = inhibition was -8.59% [at 102 µM] (inactive).

Consider `CCOc1cc(/C=N/NC(=O)c2cccc(S(=O)(=O)N3CCOCC3)c2)ccc1OCC(=O)N(C)C`, for which the Potency entry is “inactive”.

With `CS(=O)(=O)Nc1ccccc1C(=O)OCC(=O)NC1CC1`, the activity, negative = inhibition is 15.6% [at 12.7 µM] (inactive).

For the molecule `CSc1nc(-c2ccccc2Cl)nc2c1Cc1c(CO)cnc(C)c1O2`, the Potency entry was “inactive”.

Regarding `O=C(c1ccc(F)cc1)N1CCCC(C(=O)N2CCCCC2)C1` (stereo not drawn), the Potency result was “inactive”.

With `Cc1cc(C)c(-c2csc(NC(=O)CCCc3nc4ccccc4c(=O)[nH]3)n2)c(C)c1`, the Potency was 50.1 µM (active).

On to `COc1ccc(C(=O)Nc2ccc(C3(C#N)CCCC3)cc2)cc1OC`, for which the activity, negative = inhibition is 5.57% [at 0.501 µM] (inactive).

Turning to `CCOc1ccc(NC(=O)Nc2cc(C)ccc2OC)cc1`, the Potency entry was “inactive”.

For the molecule `Cc1ccc(-n2nc(C)c3c(C)cc(=O)n(CC(=O)Nc4ccc(C(C)C)cc4)c32)cc1`, the Potency entry is “inactive”.

In the case of `COc1ccc(C2CC(=O)Nc3c2c(=O)nc2c(C)cccn32)cc1OC` (stereo not drawn), the Potency result is “inactive”.

For the molecule `COc1ccc(NC(=O)C(=O)NCC(c2ccco2)N2CCc3ccccc3C2)cc1` (stereo not drawn), the activity, negative = inhibition is 24.1% [at 2.33 µM] (inactive).

In the case of `O=C(Cn1nnc(-c2ccccc2)n1)NC(=O)NC1CCCC1`, the Potency result was “inactive”.

Consider `CCC1Oc2ccc(Cl)cc2N(CC(=O)O)C1=O` (stereo not drawn), for which the Potency result is “inactive”.

In the case of `CCn1cc(C(=O)N2CCN(c3cc(Cl)ccc3C)CC2)c(=O)c2cc(S(=O)(=O)N3CCCC3)ccc21`, the Potency entry is “inactive”.

`C=CCNC(=S)N/N=C/c1ccc(C)s1`: the activity, negative = inhibition was 72.7% [at 12.7 µM] (inactive).

As for `C[N+](C)(CCCCCC[N+](C)(C)CCCN1C(=O)c2cccc3cccc(c23)C1=O)CCCN1C(=O)c2cccc3cccc(c23)C1=O`, the Potency entry was “inactive and 22.4 µM (active)”.

With `O=C(Nc1cc(Cl)cc(Cl)c1)c1ccc2c(c1)N(Cc1cccc(Cl)c1)C(=O)c1ccccc1S2=O` (stereo not drawn), the Potency result is “inactive”.

With `Cn1cnc([N+](=O)[O-])c1Sc1n[nH]c(N)n1`, the Potency result is “inactive”.

As to `CC(NC(=O)Nc1ccc2c(c1)OCO2)c1ccncc1` (stereo not drawn), the Potency was 50.1 µM (active).

Consider `CCc1ccc(NC(=O)c2cnc3c(-c4ccccc4)c(C)nn3c2C)cc1`, for which the Potency entry is “inactive”.

For `O=C(Nc1ccc(F)cc1)c1cc2c(s1)CCCC2`, the Potency result was “inactive”.

For `COc1ccc(/C=N\NC(=O)c2sc(N)nc2C)cc1OC`, the Potency result is “inactive”.
